Screening results: PubChem, several laboratories
MazEF act: activators of E. coli MazEF toxin-antitoxin RNase, primary screen, biochemical, fluorescence, uHTS. 350,000 compounds, 0.32% hits. AID 504720, 2011. FAM/BHQ RNA-DNA oligo cleavage fluorescence, 5 h. activation, % at 20 µM; in the data active = activation above about 50%
Target sequence (P0AE70 whole entry, looked up): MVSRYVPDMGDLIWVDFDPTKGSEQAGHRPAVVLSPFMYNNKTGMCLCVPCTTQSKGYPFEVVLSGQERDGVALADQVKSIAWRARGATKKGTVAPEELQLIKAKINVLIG
Y pestis TopoI: Yersinia pestis topoisomerase I inhibitors, primary screen, biochemical, cleavage product accumulation, plate reader, single point. activity, % at 10 µM. 360,000 compounds, 0.064% hits. Y. pestis Topo-I cleavage product accumulation. AID 504884, 2011. DNA topoisomerase I (Yersinia pestis CO92); in the data active = activity above about 50%, passing the limit was not always enough
SARS 3CLpro inh: SARS-CoV 3CLpro protease inhibitors, primary screen, biochemical, quenched FRET | Replicase polyprotein 1ab (Severe acute respiratory syndrome coronavirus), P0C6X7 | recombinant SARS-CoV 3CLpro, quenched FRET peptide cleavage | inhibition, % at 6 µM | 290,000 compounds, 0.14% hits; in the data active = inhibition above about 12%
SSB-PriA inh: inhibitors of Klebsiella pneumoniae PriA binding to SSB C-terminal tail, primary screen, biochemical, AlphaScreen | AID 1272365, 2023 | 430,000 compounds, 0.6% hits | PriA–SSB C-terminal tail interaction (Klebsiella pneumoniae) | inhibition, % at 33 µM | AlphaScreen SSBct-PriA binding, biotinylated peptide; in the data active = inhibition mostly above about 37%, no sharp cut-off; inactive = mostly below about 20%;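 note: plate controls were negative control peptide for no effect and reference peptide for full effect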
* hit, by the source's call; i = inactive; / = not tested or not shown; + = active, no number; ! = not confirmed by another sample. A selection: hits, their analogues and other compounds. The true share with any hit is near 0.9%.

SMILES	MazEF act	Y pestis TopoI	SARS 3CLpro inh	SSB-PriA inh
Cc1c(C(=O)Oc2cc(N)n(S(C)(=O)=O)n2)cccc1[N+](=O)[O-]	73.8*	4.2	1.4	-3.7
Clc1ccc(-c2noc(-c3ccc(CSc4ccccc4)o3)n2)cc1	/	/	/	81.0*
Cc1ccc2c(c1)[C@H]1[C@H](CO2)[C@H](c2ccccc2)[C@]2(C)C(=O)N(Cc3ccc(F)cc3)CC(=O)N12	309.8*	-9.6	/	2.8
CCCCn1c(O)c(C(CC)=Nc2ccc(OCC)cc2)c(=O)[nH]c1=O	54.9*	4.1	2.2	-4.1
COc1ccccc1C(=O)Oc1ccc2c(c1)O/C(=C\c1ccncc1)C2=O	206.3*	26.0	5.3	-0.5
O=c1c(O)c(-c2ccc(O)cc2)oc2cc(O)cc(O)c12	7.1	-3.7	/	7.9
O=C(O)c1cccc2c1NC(C(=O)O)C1CC(Sc3ccccc3[N+](=O)[O-])C(Cl)C21 (configuration not stated)	-2.8	-28.6	3.3	37.7
COc1cc(OC)c(NC(=S)Nc2cc(Cl)cc(Cl)c2)cc1Cl	59.7*	-23.1	3.6	-3.2
CN1C(=O)c2cccc(NC(=O)c3cc(Cl)cc(Cl)c3)c2C1=O	/	/	/	-1.0
CSc1nnc(N2C(=O)C(O)=C(C(=O)c3ccc(C)o3)C2c2ccc(C)cc2)s1 (configuration not stated)	253.7*	37.7	2.1	4.8
Cc1cccc(Nc2nc(C(=O)NCCC3=CCCCC3)cs2)n1	/	/	/	-15.0
Cc1ccc(NC(=O)CC2SC(=NN=C/C=C/c3ccccc3)NC2=O)cc1Cl (configuration not stated)	/	/	/	-21.1
COc1ccccc1C(C)Nc1ccc(S(=O)(=O)N2CCCC2)cc1[N+](=O)[O-] (configuration not stated)	/	/	/	48.0
Cc1cc(-c2nnc(SCC(=O)Nc3nccs3)o2)no1	11.8	-3.9	-2.0	78.5*
CCOc1ccc(S(=O)(=O)N2C3CCC2CC(S(=O)(=O)c2ccccc2)C3)cc1 (configuration not stated)	/	/	/	-4.0
COc1ccc(CC(=O)N(CCN2CCOCC2)c2nc3ccc(SC)cc3s2)cc1OC	/	/	/	29.0*
CCCN(CCC)S(=O)(=O)c1ccc(C(=O)NCc2n[nH]c(=S)n2-c2ccc(Cl)c(Cl)c2)cc1	-12.2	-14.6	4.1	44.6*!
c1ccc(-c2csc3nnc(SCc4ccc5c(c4)OCCO5)n23)cc1	-10.4	12.9	-1.9	39.9*!
CCCN1CCCc2cc(CCNS(=O)(=O)c3ccc(F)cc3C)ccc21	/	/	/	51.0*
COc1ccc(-c2nc3cnccn3c2Nc2ccc3c(c2)OCO3)cc1	13.0	7.9	3.4	36.2
COCC(C)Nc1ccc(S(=O)(=O)N2CCCC2)cc1[N+](=O)[O-] (configuration not stated)	10.3	-1.1	2.6	7.2
Cc1ccc(C(=O)N2CCN(c3ccc(NC(=O)c4cccnc4)cc3)CC2)cc1	3.8	15.5	3.3	18.4
O=C(O)Cc1ccc(N=Cc2c(O)ccc3ccccc23)cc1	-21.3	12.7	3.3	0.1
Cc1cc(C)c(S(=O)(=O)N2CCN(C(=O)c3c(C)nn(-c4ccccc4)c3Cl)CC2)c(C)c1	-23.7	33.9	/	44.2*
O=[N+]([O-])c1ccc(S(=O)(=O)NN=C2CCCCC2)cc1	118.9*	11.2	/	-1.3
SMILES	MazEF act	Y pestis TopoI	SARS 3CLpro inh	SSB-PriA inh
O=C(CNCc1ccncc1)Nc1cc(S(=O)(=O)N2CCCCC2)ccc1Cl	3.7	8.1	-0.6	-12.3
COc1ccccc1N=Nc1c(O)[nH]c2ccc(Br)cc12	137.0*	-4.8	1.0	5.1
COC(=O)CCC(=O)Nc1ccc(Cl)c(Cl)c1	7.3	0.1	-0.5	-1.0
CCOC(=O)c1sc(-c2ccccc2)cc1NC(=O)c1ccccc1Br	/	/	/	-2.0
O=C(Nc1ccc(Cl)cc1Cl)NC1CCN(S(=O)(=O)c2ccc(F)cc2)CC1	100.7*	1.1	2.4	1.3
Nc1ccc2nc(-c3ccc(N)c(Cl)c3)[nH]c2c1	12.5	-1.2	-1.2	43.9*
COc1ccccc1NC(=O)CSc1nnc(-c2cccc(C)c2)n1Cc1ccco1	/	/	/	59.3*
Cn1cc(S(=O)(=O)N2CCCN(C(=O)c3cc(-c4ccco4)on3)CC2)cn1	/	/	/	-7.0
Nc1ccc2c(c1)CC(=O)N2	/	/	/	17.0
COc1ccc(C2(CNC(=O)C(=O)Nc3ccon3)CCOCC2)cc1	/	/	/	-8.0
O=C(CSc1ccc(F)cc1)Nc1ccc2sccc2c1	/	/	/	-9.0
CC1N(C)c2cccc3cccc(c23)N1C	-9.3	-5.1	-3.3	45.1*
O=[N+]([O-])c1cc([N+](=O)[O-])c(Oc2cccc3c2CCCC3)cc1NN1CCCCC1	-10.8	-2.0	/	-5.2
Cc1ccccc1-n1c(SCc2c(C)noc2C)nnc1-c1cccnc1	70.1*	0.1	-3.4	1.6
Cc1nc(SCC(=O)Nc2cc(Cl)ccc2[N+](=O)[O-])nc(C)c1C	-2.8	27.7	-1.3	52.2*
COCCN1CCCc2ccc(NC(=O)c3cc(Cl)ccc3OC)cc21	/	/	/	35.0
O=C(O)c1cc2c(cn1)[nH]c1ccccc12	0.4	-2.6	1.8	80.5*
CCCCCCCCSCc1ccc(O)c2ncccc12	/	/	/	73.2*
CC(=O)NN1C(=O)c2ccc3c4c(ccc(c24)C1=O)C(=O)N(NC(C)=O)C3=O	69.4*	2.7	1.2	0.7
CCOC(=O)c1ccc(-n2nc(C(F)(F)F)c3c(C)cc(=O)oc32)cc1	/	/	-6.9	/
CCNC(=S)N/N=C/c1sc(N2CCCCC2)nc1-c1cccs1	257.2*	-6.8	-4.4	/
CCCCSc1nnc(CNC(=O)c2cccc3ccccc23)n1-c1ccccc1	/	/	/	-9.0
Cc1cccc(Nc2ccc(S(=O)(=O)N3CCOCC3)cc2[N+](=O)[O-])c1	-3.6	23.2	/	37.2
O=C(CN1CCN(C(=O)CNC(=O)c2ccc3c(c2)OCO3)CC1)Nc1ccc(F)cc1	-31.4	4.8	/	53.1*
Cc1ccc(NS(=O)(=O)c2ccc(N3CCN(c4ccc(O)cc4)CC3)c([N+](=O)[O-])c2)c(C)c1	-2.3	-7.4	0.3	62.9*
SMILES	MazEF act	Y pestis TopoI	SARS 3CLpro inh	SSB-PriA inh
COc1ccc(S(=O)(=O)C(CNC(=O)C23CC4CC(CC(C4)C2)C3)c2cccs2)cc1 (configuration not stated)	/	/	/	-14.0
O=C(NC(=O)c1ccc(F)cc1)Nc1nc(-c2cccs2)cc(C(F)(F)F)n1	93.8*	18.9	0.1	-15.8
COc1ccccc1NC(=O)CSc1nnc(-c2cccnc2)n1Cc1ccco1	/	/	/	47.6
c1ccc(CNc2nc3ccccc3n3cnnc23)cc1	-4.7	-5.1	-3.5	104.2*
COc1ccc(CC(=O)N2CCC(c3nc4ccccc4s3)CC2)cc1C	/	/	/	-1.0
COc1ccc(Nc2ccc(S(=O)(=O)N3CCCCCC3)cc2[N+](=O)[O-])cc1	9.2	31.2	2.5	45.9*
CNC(=O)/C(C#N)=C/c1ccc(-c2nc3ccccc3s2)o1	94.0*	6.6	-0.6	-5.0
